Screening data: PubChem, National Center for Advancing Translational Sciences (NCATS)
L3MBTL1 block: blocks human L3MBTL1. Q9Y468. AlphaScreen L3MBTL1–H3K9me1 peptide binding. Potency, µM (series often up to 57.1 µM), without a hit: at the highest dose activity, negative = inhibition, hits mostly inhibitors. 0.66% of 230,000 active; further: potency means the concentration at half of the fitted maximal effect; on the % scale 0 is the no-effect control and ±100 the full control effect; nearly all actives have a fitted effect of over 60% in size
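L3MBTL1 50 nM + b-AHA-H3(1-15)K9me1 75 nM, 30 min RT; compound added, 30 min RT; streptavidin donor/Ni-chelate acceptor beads 10 ug/mL each final, 30 min RT dark; AlphaScreen read.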
BAZ2B inh: BAZ2B (human) inhibition; Q9UIF8; AlphaScreen BAZ2B-H3K14Ac peptide displacement; Potency, µM (series often up to 114 µM), for inactives: at the highest dose activity change, negative = inhibition, hits mostly inhibitors; 4.4% of 360,000 active; AID 504333; further: potency means the concentration at half of the fitted maximal effect; on the % scale 0 is the no-effect control and ±100 the full control effect; nearly all actives have a fitted effect of over 60% in size
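BAZ2B (50 nM) with biotin-H3(5-23)K14Ac peptide (50 nM) in PBS pH 7.4, 0.01% Tween-20, preformed 30 min, then compound 30 min at room temperature; top concentration 110uM. AlphaScreen streptavidin donor/nickel chelate acceptor beads (10 ug/mL final), 20 min dark, signal read.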
HP1b binding inh: inhibitors of HP1-beta chromodomain binding to methylated histone tails | P83916 | AlphaScreen HP1-beta / biotin-H3K9me3 peptide binding | Potency, µM (highest dose often 114 µM), for the others: top-dose activity change, negative = inhibition, actives largely listed as inhibitors | 0.56% of 390,000 active | AID 540317; further: potency means the concentration at half of the fitted maximal effect; nearly all actives have a fitted effect of over 70% in size
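HP1-beta protein (50 nM final) preincubated 30 min at room temperature with biotinylated H3(1-18)K9me3 peptide (50 nM) in PBS pH 7.4, 0.01% Tween-20, then compound added for 30 min. AlphaScreen streptavidin donor/nickel chelate acceptor beads (10 ug/mL final), 30 min dark, luminescence read.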
JMJD2A Tudor: blocks the human JMJD2A Tudor domain; O75164; AlphaScreen JMJD2A-Tudor / H3K4me3 peptide binding; Potency, µM (titrated, usually from 114 µM), without a hit: at the top dose activity change, negative = inhibition, hits mostly inhibitors; 4.4% of 390,000 active; AID 504339; further: potency means the concentration at half of the fitted maximal effect; on the % scale 0 is the no-effect control and ±100 the full control effect; nearly all actives have a fitted effect of over 50% in size
KDM4E inh: blocks human JMJD2E demethylase activity; B2RXH2; JMJD2E catalytic domain, FDH-coupled NADH fluorescence (FDH is formaldehyde dehydrogenase); Potency, µM (series often up to 57.1 µM), for inactives: at the top dose activity change, negative = inhibition, usual class: inhibitors; 1.6% of 230,000 active; AID 2147; active means well fitted inhibition curve with a large enough effect, not every such curve was filed as active; inconclusive means small, poorly fitted or top-dose-only effect, or another doubt; inactive means no such curve, though single readings can be large or run the other way;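 further: potency means the concentration at half of the fitted maximal effect; 0% = wells with enzyme and -100% = buffer wells without enzyme; nearly all actives have a fitted effect of over 50% in size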
PI5P4K alpha inh: blocks human PI5P4K alpha kinase activity; P48426; 1.2% of 330,000 active; AID 652105; PI5P4Kalpha enzyme, ADP-Glo luminescence, 60 min; active compounds read low; max response, %; active means max response of -50% or lower; inconclusive means between -30% and -50%; inactive means -30% or higher; further: value at the top dose of about 77 µM; on the % scale 0 is the no-effect control and ±100 the full control effect
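Controls without substrate or without enzyme flank wells where PI5P4Kalpha converts substrate using 5 microM ATP (final). Incubation lasts 60 minutes at room temperature; ADP formed is read by ADP-Glo luminescence.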
Starred values were filed as active, the others as inactive; [ ] = another dose, or the depositor's remark. The list is not random: actives were taken first. Their share in the collection is about 5.7%. Unless noted, the call rests on the fitted dose curve; in most records, active means well fitted inhibition curve with a large enough effect; inconclusive means small, poorly fitted or top-dose-only effect; inactive means no such curve, though single readings can be large or run the other way.

Results for COc1ccc(O)c(/C=N/NC(=S)Nc2cccc(S(=O)(=O)N(C)C)c2)c1 ?
L3MBTL1 block: 10µM*; BAZ2B inh: 7.9µM*; HP1b binding inh: -32%; JMJD2A Tudor: 22µM*; KDM4E inh: -6%; PI5P4K alpha inh: -56*

Results for Cc1cc([C@](C)(N)C(=O)O)ccc1P(=O)(O)O ?
KDM4E inh: -20%

Results for COc1ccc(CCNCC(=O)Nc2ccccc2C(F)(F)F)cc1 ?
L3MBTL1 block: 52%; BAZ2B inh: 50µM*; HP1b binding inh: inconclusive; JMJD2A Tudor: 3.2µM*; KDM4E inh: 13%; PI5P4K alpha inh: -11

Results for COC(=O)c1c(NC(=O)CCCOc2ccccc2C)sc2c1CCC2 ?
BAZ2B inh: -25%; HP1b binding inh: 23%; JMJD2A Tudor: 15%

How did CCOC(=O)c1ccc(NC(=O)C(CC)Sc2nc3ccncc3[nH]2)cc1 (stereo unspecified) do in these assays?
BAZ2B inh: -26%; HP1b binding inh: 57%; JMJD2A Tudor: -7%

Results for O=C(Nc1ccccc1)c1ccc(N2CCN(c3ccccc3)CC2)c(S(=O)(=O)N2CCOCC2)c1 ?
BAZ2B inh: 79µM*; HP1b binding inh: 19%; JMJD2A Tudor: 16%; KDM4E inh: inconclusive; PI5P4K alpha inh: 0

Results for CCN(CC)c1ccc(N)cc1 ?
L3MBTL1 block: inconclusive; BAZ2B inh: 32µM*; HP1b binding inh: 13µM*; JMJD2A Tudor: 18µM*; PI5P4K alpha inh: -6

What do the screens show for `CC(NC(=O)C12CC3CC(CC(C3)C1)C2)C(=O)N/N=C/C1=C(N2CCOCC2)C(=C\c2ccccc2)/CC1` (stereo unspecified)?
L3MBTL1 block: 2%; BAZ2B inh: 4%; HP1b binding inh: 14%; JMJD2A Tudor: -21%; KDM4E inh: -21%; PI5P4K alpha inh: -4

What do the screens show for `CCOC(=O)C1=C(C)N(CCCC(=O)O)C(=O)NC1c1ccccc1OS(=O)(=O)c1ccc([N+](=O)[O-])cc1` (stereo unspecified)?
HP1b binding inh: 19%; JMJD2A Tudor: -21%; PI5P4K alpha inh: inconclusive

How did Cc1occc(=O)c1OC(=O)Nc1ccccc1 do in these assays?
BAZ2B inh: inconclusive; HP1b binding inh: 5%; JMJD2A Tudor: 20µM*; KDM4E inh: -30%; PI5P4K alpha inh: 7

How did O=C(O)CSc1ncnc2sc3c(c12)CCCC3 do in these assays?
L3MBTL1 block: 18%; BAZ2B inh: 5%; HP1b binding inh: 7%; JMJD2A Tudor: -12%; KDM4E inh: 6%; PI5P4K alpha inh: -58*

Results for C#CCOCCOCCOCCNc1nc(N2CCN(C(=O)CCCCCCCCCCNC(=O)[C@H]([C@@H](C)CC)n3cc(CCCCCN)nn3)CC2)nc(N2CCN(C(=O)CCCCCCCCCCNC(=O)[C@H](CO)n3cc(CCCCCN)nn3)CC2)n1 ?
L3MBTL1 block: -10%; BAZ2B inh: inconclusive; HP1b binding inh: -20%; JMJD2A Tudor: inconclusive; PI5P4K alpha inh: -50*

Results for O=Cc1cc2cc3c(cc2nc1Cl)OCCO3 ?
L3MBTL1 block: -1%; BAZ2B inh: -2%; HP1b binding inh: 59%; JMJD2A Tudor: -2%; KDM4E inh: -7%; PI5P4K alpha inh: 0

What do the screens show for `CCSc1ncnc2sc3c(c12)CCC3`?
BAZ2B inh: 61%; HP1b binding inh: 111%; JMJD2A Tudor: 66%; KDM4E inh: -3%

What do the screens show for `O=C(OCC1OC(n2ncc(=O)[nH]c2=O)C(OC(=O)c2ccccc2)C1OC(=O)c1ccccc1)c1ccccc1` (stereo unspecified)?
BAZ2B inh: 50µM*; HP1b binding inh: 19%; JMJD2A Tudor: 50µM*; PI5P4K alpha inh: -4

What do the screens show for `COC(=O)C(NS(=O)(=O)CCl)C(C)C` (stereo unspecified)?
HP1b binding inh: 12%; JMJD2A Tudor: -12%

Results for O=C(CN1CCN(c2ccc(O)cc2)CC1)NC(c1ccccc1)c1ccccc1 ?
L3MBTL1 block: -29%; BAZ2B inh: inconclusive; HP1b binding inh: inconclusive; JMJD2A Tudor: 50µM*; KDM4E inh: -4%; PI5P4K alpha inh: inconclusive

What do the screens show for `CCCC[n+]1ccn(C2=C([O-])c3ccccc3C(=O)/C2=N\S(=O)(=O)c2ccc(Br)cc2)c1`?
L3MBTL1 block: -7%; BAZ2B inh: 89µM*; HP1b binding inh: 18%; JMJD2A Tudor: -12%; KDM4E inh: -4%; PI5P4K alpha inh: 2

What do the screens show for `COc1cc(C(CCN2CCOCC2)c2c(OC)cc(OC)c3c(-c4ccccc4)cc(=O)oc23)cc(OC)c1OC` (stereo unspecified)?
L3MBTL1 block: -8%; HP1b binding inh: -20%; JMJD2A Tudor: 79µM*; PI5P4K alpha inh: -6

What do the screens show for `O=C1C(=O)N(CCO)C(c2cccc(F)c2)/C1=C(\O)c1ccc(Cl)cc1` (stereo unspecified)?
L3MBTL1 block: 2%; BAZ2B inh: inconclusive; HP1b binding inh: 33%; JMJD2A Tudor: -23%; KDM4E inh: -4%; PI5P4K alpha inh: 3

What do the screens show for `CN=c1scc(C)n1/N=C/c1cc(Br)c(O)c(Br)c1`?
L3MBTL1 block: -22%; BAZ2B inh: 35µM*; HP1b binding inh: -10%; JMJD2A Tudor: inconclusive; KDM4E inh: inconclusive; PI5P4K alpha inh: 5

What do the screens show for `COC(=O)c1[nH]c(=O)c2ccccc2c1O`?
L3MBTL1 block: -4%; BAZ2B inh: -2%; HP1b binding inh: 44%; JMJD2A Tudor: -23%[11.4 µM]; KDM4E inh: inconclusive; PI5P4K alpha inh: 0

How did CCN(Cc1ccccc1)C(=O)Cn1c(=O)n(-c2ccc(Cl)cc2)c(=O)c2c(C)c(C(=O)N(C)C)sc21 do in these assays?
BAZ2B inh: -5%; HP1b binding inh: 7%; JMJD2A Tudor: 13µM*

What do the screens show for `O=C1C(=Cc2ccc(Br)o2)C(=O)c2ccccc21`?
L3MBTL1 block: 3.2µM*; BAZ2B inh: 13µM*; HP1b binding inh: inconclusive; JMJD2A Tudor: 7.9µM*; KDM4E inh: -13%; PI5P4K alpha inh: -85*

How did COc1ccc(OC)c(-n2c(-c3ccccc3)n[nH]c2=S)c1 do in these assays?
BAZ2B inh: -5%; HP1b binding inh: 21%; JMJD2A Tudor: 3.2µM*; KDM4E inh: -25%; PI5P4K alpha inh: -1

Results for O=C(Nc1ccc(N2CCOCC2)c(F)c1)c1cccs1 ?
BAZ2B inh: -3%; HP1b binding inh: 28%; JMJD2A Tudor: -19%; PI5P4K alpha inh: 7

What do the screens show for `CC(C)C(NC(=O)c1ccc(Cl)cc1)C(=O)NC1=NCCS1` (stereo unspecified)?
BAZ2B inh: -19%; HP1b binding inh: -13%; JMJD2A Tudor: -22%; KDM4E inh: 5%; PI5P4K alpha inh: -1

How did C#CCOCCOCCOCCNc1nc(N2CCN(C(=O)CCCCCCCCCCNC(=O)Cn3cc(C[C@@H](C)O)nn3)CC2)nc(N2CCN(C(=O)CCCCCCCCCCNC(=O)[C@H](CCCN=C(N)N)n3cc(C[C@@H](C)CC)nn3)CC2)n1 do in these assays?
L3MBTL1 block: inconclusive; BAZ2B inh: inconclusive; HP1b binding inh: inconclusive; JMJD2A Tudor: 45µM*; PI5P4K alpha inh: -76*

How did CC(C)NC(=O)c1cc2c(-c3ccc(Cl)cc3)nn(C)c2s1 do in these assays?
L3MBTL1 block: 0%; BAZ2B inh: 0%; HP1b binding inh: 20%; JMJD2A Tudor: -18%; KDM4E inh: 8.9µM*; PI5P4K alpha inh: 2

What do the screens show for `N#C/C(=N\Nc1ccc(S(=O)(=O)N2CCc3ccccc32)cc1)C(N)=S`?
L3MBTL1 block: -27%; BAZ2B inh: 32µM*; HP1b binding inh: 6.3µM*; JMJD2A Tudor: inconclusive; KDM4E inh: -4%; PI5P4K alpha inh: -62*

How did Cc1onc(-c2ccccc2)c1C(=O)NC(=S)NNC(=O)c1ccccc1O do in these assays?
L3MBTL1 block: inconclusive; BAZ2B inh: 35µM*; HP1b binding inh: -6%; JMJD2A Tudor: 79µM*; KDM4E inh: 18µM*; PI5P4K alpha inh: -3
